Source: the OligoGym collection

molecular target: RNF219; test: pooled miR-30 sensor sort-seq; sequence = guide strand; conditions: shRNA
Also: reference of the scale not given here.

| Sequence | sensor-assay potency score (higher = more potent) |
| --- | --- |
| TAAACAATCTATTTCGTCCTCA | 0.474 |
| TTCACTTGAATTTTTTAGCTGT | 0.783 |
| TCTGTCTGAAACAAGCAGCTTG | -0.169 |
| TACTTGTATCTGTCACATCTAA | -0.451 |
| TTAGCTTATCCACATCATCTTT | -0.899 |
| TTTTGGATAAACATAAGCCTGA | -0.319 |

molecular target: RNF41; test: as above; conditions: shRNA

| Sequence | sensor-assay potency score (higher = more potent) |
| --- | --- |
| TCATCTGTCTAGTCTCTAGTGT | -0.527 |
| TAGCGTCGGTTCATCTGTCTAG | 0.0647 |
| AACATGTTCCGCATGATCCGAG | -0.3 |
| AAGATCTTCGTCAACATCCCCC | -0.164 |
| ATCTGTCTAGTCTCTAGTGTGG | -0.878 |
| TAATTTATAGACATTTTAGGGG | 0.0646 |
| TTTGACAACATGTTCCGCATGA | 0.502 |
| ATCTTCGTCAACATCCCCCTGG | -0.316 |
| TAGTTCTCATAGTAGCGTCGGT | -0.784 |
| TTCAGCTGACGTCTTCTCCAGC | -0.881 |
| TCTGATTTCCATCTCTTCCTGA | 0.105 |

molecular target: RNMTL1; test: as above; conditions: shRNA

| Sequence | sensor-assay potency score (higher = more potent) |
| --- | --- |
| TTATTGATAATGGGCATCCGGA | -0.992 |
| TTCTGTTCCACCACCTCTCCGG | -0.00954 |
| TTTCCTGTAACTGTATGACGGC | -0.465 |
| TTTATTAGACATCTCAGCCTGG | 0.616 |
| TGATGCTTCAGGAACTTTCTGG | -0.0145 |
| TTATTAGACATCTCAGCCTGGG | -0.331 |
| TACTATTGTCATTACACTGCTC | 0.0183 |
| TTGGTGAGTAACACTTTGCTGC | -0.11 |
| TTGTGAAACTTCATCACTCGTT | 0.595 |
| TTTACTATTGTCATTACACTGC | -0.096 |
| TTGTCAGCCACATAGACCCGAG | -0.82 |
| TAGCTTTATTAGACATCTCAGC | -0.834 |

molecular target: RNPC3; test: as above; conditions: shRNA

| Sequence | sensor-assay potency score (higher = more potent) |
| --- | --- |
| TTCTCTAGAAATTCTGCCCTTT | -0.078 |
| TTTTTCTTTATCATCTTCGACA | -0.554 |
| TTTGCTAGGATTGTGCTGGAAG | -0.549 |
| TATATCAAACATGATCCGCTGT | 0.81 |
| TTCTTTATCATCTTCGACAGGG | 0.314 |
| TTTCTTGAACATGTTTAGCTAA | -0.355 |
| TATTGTTTTAGGTCTTTTGGGC | -0.105 |
| TTGGTCTAGCAGATCGAGCAAA | -1.03 |
| TTAAATACACTTTCAAAGCTGT | 0.272 |
| TTCCTCACAATTTTGTTCCTTT | 1.11 |
| TTCTTGAACATGTTTAGCTAAA | -1.09 |
